Screens: PubChem, several laboratories
Mtb hypoxia inh = Mtb hypoxia fluorescent reporter inhibition; M. tuberculosis hypoxia-regulated fluorescent reporter, fluorescence; fluorescence inhibition, % (no concentration beside the values); hit rate 0.1% among 300,000; in the data active means fluorescence inhibition mostly above about 23%, no sharp cut-off; inactive means mostly below about 17%
RN4220 kill = kills Staphylococcus aureus RN4220; AID 1259311; hit rate 0.33% among 330,000; inhibition, % (concentration not given with the values); S. aureus RN4220 growth, OD600, 16 h; in the data active means inhibition above about 85%;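 further: plate controls were untreated cells for no effect and reference antibiotic for full effect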
Vc quorum ag = inducers of Vibrio cholerae quorum light production without autoinducers | V. cholerae BH1578 lux reporter, luminescence, 6 h | activation, % at 18.7 µM | hit rate 0.16% among 350,000 | AID 588436; in the data active means activation mostly above about 9.7%, no sharp cut-off; inconclusive means no clear call, values can overlap the other calls; inactive means mostly below about 3.7%
PfHsp40 yeast = compounds rescuing yeast from Plasmodium falciparum HSP40 toxicity; S. cerevisiae expressing PfHsp40, growth rescue, ATP luminescence; growth rescue, % at 12.5 µM; hit rate 0.68% among 340,000; AID 504582; in the data active means growth rescue above about 28%, passing the limit was not always enough; inconclusive means no clear call, values can overlap the other calls;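 further: yeast W303a lacking pdr1 and pdr3 grown in galactose medium; growth measured after three days at 30 °C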
ugtP null kill = compounds lethal to S. aureus RN4220 ugtP deletion mutant | hit rate 0.54% among 330,000 | growth inhibition, % (concentration not given with the values) | OD600 growth, 16 h; in the data active means growth inhibition above about 68%;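 further: plate controls were untreated wells for no effect and antibiotic for full effect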
CCHFV vOTU inh = blocks the CCHF virus ovarian tumor domain protease | CCHFV vOTU protease, Pep-AMC fluorescence | inhibition, % at 11.5 µM | hit rate 0.55% among 370,000 | AID 651958; in the data active means inhibition above about 30%; further: 0% = vehicle wells with enzyme and 100% = no enzyme wells
Active calls of the source: *; i = inactive; ? = inconclusive; · = not tested or not shown. In the library only some 1.7% were active in any assay of this set; here they are far more common.

SMILES	Mtb hypoxia inh	RN4220 kill	Vc quorum ag	PfHsp40 yeast	ugtP null kill	CCHFV vOTU inh
COc1ccc(C)cc1NC(=O)c1nnn(Cc2cccc(C(F)(F)F)c2)c1N	11	-3	i	1	98*	-5
O=C(NN=Cc1ccc(Cl)s1)c1ccc(Cn2cccn2)o1	-7	-1	·	·	-2	·
O=C(CC(=O)N/N=C\c1c(Cl)cccc1Cl)NCc1ccccc1	·	·	5.6*	2	·	8
C/C(C=NNC(=O)Cc1cc(=O)[nH][nH]1)=C\c1ccccc1	1	11	·	·	-1	·
C=C1c2c(Cl)ccc(O)c2C(O)=C2C(=O)[C@]3(O)C(O)=C(C(N)=O)C(=O)C(N(C)C)C3C(O)C12 (stereo not given in full)	·	100*	·	·	100*	·
COc1cc(C(=O)NCC(=O)NN=Cc2ccc(OC(=O)c3ccco3)cc2)cc(OC)c1OC	-24	3	·	·	-9	·
C=CC[C@H](CC(=O)N(CCO)Cc1ccccc1)C(=O)N[C@H](COC(=O)[C@@H](CC=C)CC(=O)OC(C)(C)C)Cc1ccccc1	·	·	i	4	·	22
Clc1cccc(CSc2ncn(-c3ccccc3)n2)c1	-1	8	1	31*	-11	-5
O=C(Cc1cc(=O)[nH][nH]1)NN=Cc1c(Cl)cccc1Cl	6	4	·	·	-2	·
O=C(NN=Cc1ccc2c(c1)OCO2)c1ccc(Cl)cc1Cl	1	3	·	·	4	·
O=C(NN=Cc1ccccc1C(=O)O)c1ccc(COc2cccc3cccnc23)cc1	3	15	·	·	4	·
Oc1ccc(C(=S)N2CCCCC2)cc1	4	-10	·	1	-10	-10
Cc1ncc([N+](=O)[O-])n1CC(=O)NN=Cc1ccccc1F	6	7	·	·	18	·
CC(=O)Nc1cccc(NC(=O)CSc2ccc(-c3ccccn3)nn2)c1	15	-5	i	438*	7	-6
C=CCOc1cccc(C2C(C(=O)c3cc4ccccc4o3)=C(O)C(=O)N2c2cc(C)on2)c1 (stereo not given)	-8	100*	i	0	100*	22
COc1cccc(-c2ccc(C#N)c(SCC(=O)NCCc3cccc(Cl)c3)n2)c1	-3	5	1	-1	85*	-14
O=C(CSc1nnc(-c2ccccc2O)n1Cc1ccccc1)NNC(=O)c1ccccc1O	-6	8	i	305*	-13	12
O=C(NN=Cc1ccco1)c1ccccc1OCc1ccccc1Cl	18	7	·	·	-6	·
CNc1cccc2c1C(=O)c1ccccc1C2=O	·	·	0	-1	·	-5
Cc1nc2ccc(C(C(F)(F)F)(C(F)(F)F)C(F)(F)F)cc2[nH]1	·	2	-1	241*	-3	24
O=C(CN1CCCc2ccccc21)NN=Cc1ccccc1	0	6	·	·	-5	·
CCC(c1ccc(O)cc1)C(CC)c1ccc(O)cc1 (stereo not given)	-3	-23	-1	85*	-12	1
Cc1ccnc(SCc2cc(=O)c(OC(=O)c3ccc(S(=O)(=O)N(C)C)cc3)co2)n1	2	5	-4	88*	-1	-2
O=C(CSc1ccc(-c2ccccn2)nn1)c1ccc([N+](=O)[O-])cc1	3	2	i	95*	-4	1
CCCOC(=O)CC1C(=O)NCCN1Cc1cc(OC)cc(OC)c1 (stereo not given)	13	13	-1	40*	8	-9
SMILES	Mtb hypoxia inh	RN4220 kill	Vc quorum ag	PfHsp40 yeast	ugtP null kill	CCHFV vOTU inh
O=C(O)c1cccc(NN=Cc2cccc3ccccc23)c1	6	2	·	·	9	·
O=C(CSc1ccccc1)NC(Cc1ccccc1)C(=O)O (stereo not given)	3	0	·	·	0	·
Cc1nccn1CC(=O)NN=Cc1ccccc1O	14	2	·	·	0	·
Cc1ccc(CC(=O)Nc2nc3ccccc3s2)cc1	4	0	0	4	-9	10
CCCCNC(=S)NN=Cc1ccc(C)s1	10	-2	·	·	13	·
O=C(Nc1cccc(-c2csc(Nc3ccccc3)n2)c1)c1ccccc1	12	23	-1	73*	37	6
NC(=O)c1c(-c2ccccc2)oc2ccc(O)cc12	-3	0	i	0	1	-5
Clc1ccc2c(NN=Cc3ccccc3Br)ccnc2c1	6	98*	·	·	99*	·
CC1CN(C(C)CO)C(=O)c2cccc(NC(=O)Nc3ccccc3)c2OC1CN(C)S(=O)(=O)c1cccs1 (stereo not given)	5	8	·	·	16	·
COC(=O)c1ccccc1NC(=O)COC(=O)c1ccccc1N=Nc1ccc(N(C)C)cc1	-5	3	0	73*	-4	-8
COc1ccc(-c2sc3ccc(OC)cc3c2-c2ccc(O)cc2)cc1	3	76	i	0	100*	10
CSCCC(NC(=O)NCc1cccs1)C(=O)O (stereo not given)	7	3	·	·	0	·
COC(=O)CN(c1ccc(F)cc1)S(=O)(=O)c1ccccc1	5	9	i	1	5	9
CC1(C)S[C@@H]2[C@H](NC(=O)COc3ccccc3)C(=O)N2C1C(=O)OCC1CCCCC1 (stereo not given in full)	1	99*	i	4	100*	10
CN1CCN(C(=NS(=O)(=O)c2ccc(F)cc2)c2ccccc2)CC1	·	0	·	·	-2	·
Cc1cc(N2CCCCC2)n2ncc(-c3ccc(Cl)cc3)c2n1	-10	-1	0	-1	85*	-4
CCn1nc(C)cc1-c1nnc(Sc2ncc([N+](=O)[O-])s2)n1C	16	48	1	4	91*	13
O=C(O)CCCC(=O)N1CCN(c2nc(-c3ccccc3Cl)c3cc(Br)ccc3n2)CC1	-2	15	i	47*	40	-4
CCCC=C1CCCOC(C(=O)NCc2ccccn2)(C(F)(F)F)C1 (stereo not given)	8	8	·	·	-12	·
CC1=CC(C)[C@@H]2COC(c3ccc(O)cc3)C1C2C (stereo not given in full)	-8	10	·	·	17	·
CCOC(=O)N1CCN(C2=C(NS(=O)(=O)c3ccccc3)C(=O)c3ccccc3C2=O)CC1	-2	13	0	0	-1	89*
O=C(/C=C/c1c(F)cccc1Cl)c1ccc(O)cc1	15	11	0	37*	19	1
COc1ccc2c(c1)OCC1C2N2C(=O)c3cc(OC)ccc3NC(=O)[C@@]2(C)C1c1ccccc1 (stereo not given in full)	-2	-1	·	·	-4	·
Cn1cccc1-c1cc(C(=O)N/N=C/c2cc(Br)ccc2O)[nH]n1	·	·	0	125*	·	16
Cc1onc(-c2c(Cl)cccc2Cl)c1C(=O)N/N=C(\N)COc1ccc(Cl)cc1	·	·	0	599*	·	5
Cn1ccsc1=NC(=O)c1ccc([N+](=O)[O-])o1	18	22	2	248*	49	4
CCC(C)Sc1ccc(C2C3C(=O)N(CC)C(=O)C3[C@]3(C(=O)OC)CCCCN23)cc1 (stereo not given in full)	6	-5	·	·	0	·
O=C(/C=C/c1ccc(F)cc1)NC(=S)Nc1ccccc1	9	0	i	1	5	2
N=C(N)c1ccc(N)cc1	4	5	0	67*	-7	-1
